Structures are written as SMILES. A number with no mark means an inactive call. Inconclusive results are not listed. Active and inactive are the calls of the source. Unless noted, the call rests on the fitted dose curve; in most records, active means well fitted curve in the direction sought with a large enough effect; inconclusive means small, poorly fitted or top-dose-only effect, or another doubt; inactive means no such curve, though single readings can be large; an effect the other way counts as inactive or inconclusive. A value given as a limit tells only on which side of the number the result lay.

Assay [1] is described as follows: Cell Viability - LYMP1-003 - Assay at 24 hr (AID 963).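 Further: plate controls were DMSO only for no effect and tetraoctylammonium bromide positive control for full effect.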 The method in brief: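 Concentration-response qHTS: ATP loss measured by CellTiter-Glo luminescence after 24 h compound exposure at 37 C. Cells were LYMP1-003 human lymphoblastoid, 2500 per well. AC50 derived via standard Hill equation modeling.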
Assay [2] deals with Estrogen receptor (Homo sapiens) (UniProt P03372). Put plainly: qHTS assay for small molecule antagonists of estrogen receptor alpha signaling (AID 588513; active means well fitted curve in the direction sought with a large enough effect in the signal ratio, with a control signal flat, not every such curve was filed as active; the % refers to the signal ratio; further: on the % scale 0 is the no-effect control and ±100 the full control effect). The method in brief:
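Fluorescence from CCF4 substrate after 2 h at room temperature gave reporter activity; cells had been exposed to compound and 0.5nM 17-beta-estradiol for 18 h at 37 C. Hill-equation fitting yielded IC50 and maximal response.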
(In qHTS, concentration-response curves come from the screen itself.)

Assay [3] concerns the target Glucocorticoid receptor (Homo sapiens) (UniProt P04150). Put plainly: qHTS assay for small molecule antagonists of glucocorticoid receptor signaling (AID 588533; active means well fitted inhibition curve with a large enough effect in the signal ratio, with a control signal flat, not every such curve was filed as active; the % refers to the signal ratio;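 further: cells stimulated with 2 nM dexamethasone as agonist; on the % scale 0 is the no-effect control and ±100 the full control effect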). The procedure, abridged: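 Antagonist-mode qHTS: compound titrations added to GRE-bla HeLa cells, then dexamethasone 2 nM final; 18 h, 37 C. CCF4 FRET fluorescence normalized to dexamethasone and DMSO; IC50 from Hill fit.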

Assay [4] can be described thus: Cell Viability - Jurkat (AID 426;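 active means dose-dependent loss of cell ATP signal giving a full or clear fitted curve, ranked by lower potency value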;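 further: potency means the concentration at half of the fitted maximal effect; cells exposed to compound for 40 hours at 37 °C before ATP read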). As to conditions: qHTS. The procedure, abridged:
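Cytotoxicity taken as drop in cellular ATP (CellTiter-Glo luminescence, 20 min room temperature) after 40 hr, 37C treatment of 5000 Jurkat Clone E6-1 cells per well; concentration-response fitted with Hill equation for AC50.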

The nature of assay [5]: Cell Viability - NIH 3T3 (AID 541).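 Further: cells exposed to compound for 40 hours; nearly all actives have a fitted effect of over 25% in size.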 Further: potency means the concentration at half of the fitted maximal effect.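 On activity change, negative = cytotoxicity: plate controls were DMSO alone for no effect and tamoxifen positive control for full effect.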 As to conditions: NIH 3T3 cell viability, qHTS; activity change, negative = cytotoxicity: at 92.2 µM (top of the series). The method in brief: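 Intracellular ATP (CellTiter-Glo luminescence, 20 min at room temperature) measured after 40 hr compound exposure at 37 °C of 1000 NIH 3T3 mouse fibroblasts/well in complete medium; AC50 derived by Hill-equation modelling of qHTS concentration-response curves.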

Assay [6] can be described thus: Cellular Toxicity (caspase-3) SK-N-SH (AID 661).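 Further: cells exposed to compound for 16 hours; 0% = DMSO basal and 100% = 10 µM staurosporine.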 The method in brief: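 Caspase 3/7 activation was read by luminogenic substrate cleavage after 16 hour treatment of SK-N-SH cells. Signal was scaled between DMSO and 10 uM staurosporine, and concentration-response data were fitted with the Hill equation for AC50.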
A short description of assay [7]: Cell Viability - LYMP2-023 (AID 975).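 Further: cellular ATP measured by luciferase luminescence as viability proxy; cells exposed to compound for 24 hours at 37 °C; plate controls were DMSO only for no effect and 92 µM tetraoctylammonium bromide control for full effect; nearly all actives have a fitted effect of over 55% in size.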 The method in brief:
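Intracellular ATP, read by CellTiter-Glo luminescence, reports viability after 24 hr compound exposure at 37 C. 2500 lymphoblastoid cells/well (LYMP2-023) seeded 5 hr beforehand; Hill fits give AC50; positive control tetraoctylammonium bromide.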

Assay [8] can be described thus: Cell Viability - LYMP2-025 (AID 976).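 Further: plate controls were DMSO only for no effect and tetraoctylammonium bromide control for full effect.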 The procedure, abridged: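 Cytotoxicity read as loss of intracellular ATP (luciferase luminescence) after 24 h compound treatment at 37 C. Uses LYMP2-025 lymphoblastoid cells in 1536-well format; Hill-equation modelling gives AC50; tetraoctylammonium bromide as positive control.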
A short description of assay [9]: Cell Viability - LYMP2-006 (AID 978).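 Further: cells exposed to compound for 24 hours; on the % scale 0 is the no-effect control and ±100 the full control effect; nearly all actives have a fitted effect of over 60% in size.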 The procedure, abridged:
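Cells are seeded at 2500 per well and rested 5 hr at 37 C. Compounds are added across a concentration series for 24 hr at 37 C, after which ATP is quantified by luciferase luminescence.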

A short description of assay [10]: Cell Viability - LYMP2-026 (AID 989). Further: on the % scale 0 is the no-effect control and ±100 the full control effect; nearly all actives have a fitted effect of over 50% in size. The method in brief: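 Cytotoxicity read as ATP-dependent luminescence (CellTiter-Glo, 30 min room temperature) after 24 h compound treatment at 37 C. LYMP2-026 lymphoblastoid line seeded at 2500 cells/well; AC50 derived by standard Hill equation.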
Assay [11] in a line: Cell Viability - LYMP1-002 - Assay at 40 hr (AID 994).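 Further: 0% = DMSO only and full inhibition = 92 µM tetraoctylammonium bromide; nearly all actives have a fitted effect of over 60% in size.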 The procedure, abridged: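 Cytotoxicity was read as loss of cellular ATP (CellTiter-Glo luminescence) after 40 hr compound exposure at 37 C of 2500 LYMP1-002 lymphoblastoid cells per well. Concentration-response data were fitted with the standard Hill equation to give AC50.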
In assay [12] the target is Estrogen receptor (Homo sapiens) (UniProt P03372). In words: qHTS assay for small molecule agonists of estrogen receptor alpha signaling (AID 588514; calls by dose curve;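 further: 0% = vehicle only and 100% = reference agonist; nearly all actives have a fitted effect of over 70% in size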). The method in brief: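 EC50 and efficacy came from Hill fits of beta-lactamase reporter signal (CCF4 dye, 2 h at room temperature) scaled between DMSO and 20 nM 17-beta-estradiol. Agonist mode: HEK293 ER-alpha-UAS-bla cells in charcoal/dextran-stripped serum medium, 18 h compound exposure at 37 C.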
Chain of Estrogen receptor (Homo sapiens) (P03372 whole entry, looked up): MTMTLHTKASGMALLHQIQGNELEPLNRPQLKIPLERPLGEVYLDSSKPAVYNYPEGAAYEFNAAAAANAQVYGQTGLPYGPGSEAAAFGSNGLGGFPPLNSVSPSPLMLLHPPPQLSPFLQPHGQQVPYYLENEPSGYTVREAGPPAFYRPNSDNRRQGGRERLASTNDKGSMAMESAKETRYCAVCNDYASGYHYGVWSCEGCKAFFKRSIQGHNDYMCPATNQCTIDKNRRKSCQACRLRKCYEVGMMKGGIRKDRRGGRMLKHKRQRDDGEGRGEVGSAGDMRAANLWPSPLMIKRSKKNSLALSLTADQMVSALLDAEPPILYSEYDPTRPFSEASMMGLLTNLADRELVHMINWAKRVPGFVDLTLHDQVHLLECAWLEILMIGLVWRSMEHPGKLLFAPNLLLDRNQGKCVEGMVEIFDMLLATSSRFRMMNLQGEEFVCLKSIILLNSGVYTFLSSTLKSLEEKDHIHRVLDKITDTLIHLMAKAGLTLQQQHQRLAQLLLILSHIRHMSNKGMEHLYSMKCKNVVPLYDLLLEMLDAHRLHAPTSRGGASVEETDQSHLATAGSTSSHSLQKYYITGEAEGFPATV

Assay [13] deals with Peroxisome proliferator-activated receptor gamma (Homo sapiens) (UniProt P37231). Put plainly: qHTS assay for small molecule agonists of peroxisome proliferator-activated receptor gamma signaling (AID 588536; active means well fitted curve in the direction sought with a large enough effect in the signal ratio, with a control signal flat, not every such curve was filed as active; the % refers to the signal ratio;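 further: 0% = DMSO basal wells and 100% = rosiglitazone at 2 µM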). The procedure, abridged:
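This is an agonist-mode beta-lactamase reporter assay in HEK293 PPAR-gamma-UAS-bla cells with 1% charcoal/dextran FBS. Compound titrations ran 16 h at 37 C before CCF4 detection. EC50 and efficacy are Hill fits scaled to 2 uM rosiglitazone (100%) and DMSO basal.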

Assay [14] in a line: Cell Viability - LYMP2-008 (AID 980). Further: on the % scale 0 is the no-effect control and ±100 the full control effect; nearly all actives have a fitted effect of over 60% in size. The method in brief:
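Cytotoxicity determined from ATP-dependent luciferase luminescence (CellTiter-Glo) following 24 h compound exposure of human lymphoblastoid LYMP2-008 cells at 37 C. Concentration-response data fitted to the Hill equation to give AC50.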

A short description of assay [15]: Cell Viability - Mesenchymal (AID 546).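 Further: cells exposed to compound for 40 hours before reading; 0% = DMSO only and -100% = 100 µM tamoxifen.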 Particulars: mesenchymal cells viability, qHTS; activity change, negative = cytotoxicity: at 91.7 µM (top of the series). The method in brief:
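In this qHTS cytotoxicity format, glomerulus-derived human mesenchymal kidney cells received compound for 40 hr, then luciferase-based ATP quantitation. Concentration-response data were fitted with the Hill equation.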

Assay [16] is described as follows: qHTS assay for small molecule antagonists of the retinoid-related orphan receptor gamma (ROR-gamma) signaling pathway - cell viability counter screen (AID 720652; active means well fitted curve in the direction sought with a large enough effect in the repeat runs; an effect the other way counts as inactive or inconclusive;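 further: compound exposure lasted 16 hr before ATP read; on the % scale 0 is the no-effect control and ±100 the full control effect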). The method in brief: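 Cytotoxicity counter screen: intracellular ATP (CellTiter-Glo luminescence) measured in the doxycycline-induced CHO RORE-luciferase reporter line after 16 hr compound exposure at 37 C, 5% CO2.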

Chain of Peroxisome proliferator-activated receptor gamma (Homo sapiens) (P37231 whole entry, looked up): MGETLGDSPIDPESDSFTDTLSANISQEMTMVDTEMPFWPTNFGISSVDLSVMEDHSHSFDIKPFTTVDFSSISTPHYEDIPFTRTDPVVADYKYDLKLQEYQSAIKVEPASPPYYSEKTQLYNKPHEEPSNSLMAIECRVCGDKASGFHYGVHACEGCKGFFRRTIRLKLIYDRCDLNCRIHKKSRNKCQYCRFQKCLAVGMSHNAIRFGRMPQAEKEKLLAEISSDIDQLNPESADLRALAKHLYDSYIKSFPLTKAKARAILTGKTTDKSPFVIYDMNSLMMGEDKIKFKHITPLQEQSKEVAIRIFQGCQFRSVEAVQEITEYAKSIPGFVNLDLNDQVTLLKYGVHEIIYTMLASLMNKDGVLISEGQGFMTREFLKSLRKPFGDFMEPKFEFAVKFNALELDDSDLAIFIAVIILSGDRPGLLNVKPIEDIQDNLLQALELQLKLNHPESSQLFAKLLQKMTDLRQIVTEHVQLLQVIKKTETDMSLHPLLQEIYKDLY
Chain of Glucocorticoid receptor (Homo sapiens) (P04150 whole entry, looked up): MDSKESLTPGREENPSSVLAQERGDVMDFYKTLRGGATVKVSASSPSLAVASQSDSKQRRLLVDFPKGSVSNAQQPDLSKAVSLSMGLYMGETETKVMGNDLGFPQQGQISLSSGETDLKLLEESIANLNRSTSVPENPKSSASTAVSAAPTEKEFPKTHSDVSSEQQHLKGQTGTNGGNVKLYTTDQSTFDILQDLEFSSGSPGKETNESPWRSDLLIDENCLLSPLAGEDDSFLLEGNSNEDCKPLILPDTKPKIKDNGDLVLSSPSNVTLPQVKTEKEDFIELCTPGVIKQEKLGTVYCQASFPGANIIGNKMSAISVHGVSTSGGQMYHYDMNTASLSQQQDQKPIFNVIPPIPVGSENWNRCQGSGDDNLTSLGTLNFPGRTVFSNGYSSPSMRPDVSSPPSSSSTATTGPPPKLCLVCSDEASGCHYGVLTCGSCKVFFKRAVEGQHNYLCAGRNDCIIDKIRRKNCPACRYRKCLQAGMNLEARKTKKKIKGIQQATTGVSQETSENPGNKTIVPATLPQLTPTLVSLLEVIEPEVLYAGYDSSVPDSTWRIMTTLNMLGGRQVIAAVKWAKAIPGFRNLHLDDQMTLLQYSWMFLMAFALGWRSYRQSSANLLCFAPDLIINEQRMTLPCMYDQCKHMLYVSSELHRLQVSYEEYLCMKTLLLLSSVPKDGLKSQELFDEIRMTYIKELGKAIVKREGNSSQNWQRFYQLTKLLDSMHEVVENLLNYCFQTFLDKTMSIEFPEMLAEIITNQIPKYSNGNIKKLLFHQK

In the case of `CN(C)c1ccc(C(=N)c2ccc(N(C)C)cc2)cc1`, the Potency result in assay [1] and in [3] was “inactive” in each case. Moreover, in assay [2], the molecule was classed as inactive.

On to `O=c1[nH]ncc2ccccc12`, for which the Potency in [4] was more than 92 µM. Also, the activity change, negative = cytotoxicity in [5] is -142% (active). Besides, the call in assay [6], in assay [2] and in assay [13] was inactive. Further, the Potency result in assay [1], in [7], in assay [8], in assay [9], in assay [10] and in assay [11] was “inactive” each time. For the same molecule, the Potency result in assay [12] and in [3] was “inactive” each time.

On to `CCOc1ccc2nc(N)sc2c1`, for which, in [5], the activity change, negative = cytotoxicity was -15.3%. Moreover, the result in assay [6], in [2] and in assay [13] was inactive. Further, the Potency result in assay [1], in assay [8], in assay [14], in [10], in assay [11] and in [12] was “inactive” throughout. For the same molecule, the Potency result in assay [3] is “inactive”.

Consider `Nc1ccc(N=Nc2ccccc2)c(N)c1`, for which the Potency in [4] was more than 92 µM. The Potency result in [1], in assay [7], in [14], in assay [10], in [11] and in assay [12] was “inactive” each time. The Potency entry in assay [3] is “inactive”. Also, the molecule was classed as inactive in [2] and in assay [13].

On to `CCN(CC)c1ccc2c(C)cc(=O)oc2c1`, for which the Potency in [4] was more than 92 µM. Besides, the Potency result in [15], in assay [1], in assay [7], in [8], in assay [9] and in assay [14] was “inactive” each time. The Potency result in assay [10], in assay [11] and in assay [16] was “inactive” in each case. Further, the result in assay [6] and in [2] was inactive.

Turning to `O=[N+]([O-])c1cc(Cl)c(Cl)c(Cl)c1Cl`, the Potency in [5] was 7.94 µM (active). Further, the molecule was called inactive in [6]. Further, the Potency entry in assay [7] and in assay [8] was “inactive” each time.

(Values after PubChem BioAssay (NCATS).)
